# Test results reported in PubChem BioAssay AID686971 (National Center for Advancing Translational Sciences (NCATS), 2013).
# Out of some 360,000 compounds screened, about 7,500 (2.1%) were called active. Entries that show only a call come without a potency. Another 8% or so got no clear call; they are omitted. The sample holds actives, similar compounds and a random draw of the others, so the mix is not that of the screen. Calls follow the shape of the dose curve; as a rule, active = well fitted cell-killing curve with a large enough effect; inconclusive = small, poorly fitted or top-dose-only effect, or effect the other way, or another doubt; inactive = no such curve, though single readings can be large or run the other way.
# Experiment: qHTS for induction of synthetic lethality in tumor cells producing 2HG: qHTS for the HT-1080-IDH1KD cell line
# Settings: HT-1080 IDH1 knockdown viability, ATP luminescence, 48 h; series mostly up to 46.1 µM
# In short: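 CellTiter-Glo luminescence after 48 h compound exposure at 37 degrees C of IDH1-knockdown HT-1080 cells in 5% FBS RPMI. %Activity scaled between DMSO wells and cell-free media wells, with curves fitted and assigned curve classes.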
# Potency is read from the fitted curve at half-maximal effect.
row,SMILES,Potency
1,CCOC(=O)CNC(=O)N1Cc2cc(N3CCCCC3)ccc2-n2nncc2C1,inactive
2,O=c1c2ccccc2nc(/C=C/c2ccc(F)cc2)n1-c1ccccc1O,20.6 µM (active)
3,CC(=O)Nc1ccc(C(=O)C(Cc2ccccc2)N(C)C)cc1 (stereo not given),inactive
4,O=[N+]([O-])c1ccc(Cl)c(Cl)c1,inactive
5,COC1=CC=C2[C@H]3Cc4ccc(OC)c5c4[C@@]2(CCN3C)C1O5 (stereo not given in full),inactive
6,CC(=O)C1(O)CCC2C3CCC4=C(Cl)C(=O)CCC4(C)C3CCC21C (stereo not given),inactive
7,Cc1cc(C)c2c(c1)NP(=S)(c1ccccc1)N2 (stereo not given),inactive
8,COc1ccc2c3c1O[C@H]1C[C@@H](O)C=C[C@@]31CCN(C)C2,5.8 µM (active)
9,COc1ccc(N2C(=O)/C(=C/c3ccco3)C(=O)NC2=S)cc1,inactive
10,C=CCN1C(=O)C2(C(C(=O)OCC)=C(N)Oc3c2c(=O)oc2ccccc32)c2ccccc21 (stereo not given),inactive
11,COc1cc(C(=O)N2Cc3ccc(Br)cc3-n3nncc3C2)cc(OC)c1OC,inactive
12,COc1ccc(C(=O)CC2C(=O)N(C)C(=O)N(C)C2=O)cc1,inactive
13,CCn1cc(CN2CCCC(C(=O)c3cccc(C(F)(F)F)c3)C2)cn1 (stereo not given),inactive
14,O=C1NC(=O)C(CCOc2ccccc2)(CCc2ccccc2)C(=O)N1,inactive
15,O=C1NC(=O)N(Cc2ccco2)C(=O)/C1=C\c1ccc(-c2ccc(F)cc2)o1,18.4 µM (active)
16,Cc1nc2ccccc2c(=O)n1-c1ccc(Cl)cc1Cl,inactive
17,Cc1cc(C)cc(NC(=S)NC2CC3CCCC(C2)N3Cc2cccs2)c1 (stereo not given),12.6 µM (active)
18,COc1ccc2c(c1O)-c1cccc3c1[C@@H](C2)N(C)CC3,inactive
19,NC(=O)Nc1cccc(C(F)(F)F)c1,inactive
20,COc1cccc(OC)c1C(=O)NC(=S)N1C[C@H]2C[C@H](C1)c1cccc(=O)n1C2,inactive
21,O=c1c2ccccc2nc(/C=C/c2ccco2)n1-c1ccccc1O,inactive
22,CCN1C(=O)NC(=O)C2(CCCC2)C1=O,inactive
23,CC1CC=CCC12C(=O)NC(=S)NC2=O (stereo not given),inactive

row,SMILES,Potency
1,CCOC(=O)CC(SP1(=S)OCC2(CCCCO2)C(C2CCCCO2)O1)C(=O)OCC (stereo not given),inactive
2,CC(C)n1c(=O)c(C=Nc2ccc(Br)cc2)c(O)n(Cc2ccco2)c1=O,inactive
3,Cc1ccc(OC(=O)N(C)C[C@@H]2OCc3cnnn3CCCC(=O)N([C@H](C)CO)C[C@@H]2C)cc1,inactive
4,COC(=O)C1=C(c2ccc(OCc3ccccc3)cc2)C[C@@H]2CC[C@H]1N2C(=O)NCc1ccc(Cl)cc1,inactive
5,CCOC(=O)C1(c2ccccc2)CCN(CC(O)c2ccc(NC(C)=O)cc2)CC1 (stereo not given),inactive
6,COC(=O)C[C@H]1CC[C@H]2NC[C@@H](O)COC[C@@H]2O1,inactive
7,COc1ccc2c(c1)NP(=S)(c1ccccc1)N2 (stereo not given),inactive
8,COc1cccc(C(c2nnnn2-c2ccc3c(c2)OCCO3)N2CCC3(CC2)C(=O)NCN3c2ccccc2)c1OC (stereo not given),16.4 µM (active)
9,Cc1nc2nc(C)c(CCC(=O)N3CCC4(CC3)OCCO4)c(C)n2n1,inactive
10,Oc1cc2c(cc1O)CN(C(=S)NCCc1ccc(Cl)cc1)CCC2,inactive
11,Cc1cc(-c2ccc(N)c(C)c2)ccc1N,inactive
12,CCOc1cccc(=NC2CCCCC2)c2c(C)[nH]c(C)c12,20.6 µM (active)
13,Cc1ccc(-c2nc3ccccc3c(=O)n2-c2ccc(Br)cn2)cc1,inactive
14,O=C(NC(=S)N1C[C@H]2C[C@H](C1)c1cccc(=O)n1C2)c1ccc(F)cc1,inactive
15,O=C(NC1CCCCC1)N1Cc2cc(N3CCCCC3)ccc2-n2nncc2C1,inactive
16,CC(=O)Cc1ccc(OC(C)C)cc1,inactive
17,CNC(=O)O/N=C(\N)Cc1csc2ccc(Cl)cc12,20.6 µM (active)
18,CC(=NCc1ccc2c(c1)OCO2)c1c(O)[nH]c(=O)[nH]c1=O,20.6 µM (active)
19,CSc1ccc(C(=O)C2CCCN(Cc3ccn[nH]3)C2)cc1 (stereo not given),inactive
20,c1ccc(C(CN2CCCCC2)c2ccccc2)cc1,inactive
21,CCN(CC)CCOC(=O)c1cc2cc(COC)ccc2o1,inactive
22,O=C1C2(Cl)C3(Cl)C4(Cl)C(Cl)(Cl)C5(Cl)C3(Cl)C1(Cl)C5(Cl)C24Cl (stereo not given),16.4 µM (active)
